According to PubChem BioAssay AID1159580 (chemical genetic matrix, 2015):
Where “and” joins values, the source holds several entries; their conditions need not be identical. Equal values may be shown once. Hit rate of the full screen: of about 5,500 compounds, about 2,000 (36%) were called active. Not shown: some 18% with an inconclusive outcome. No stated cut-off is given here; in the data, active means normalized growth mostly below about 0.91 (no sharp cut-off); inconclusive means no clear call, values can overlap the other calls; inactive means mostly above about 0.92. The list shows a part of the results.

Test: chemical genetic growth profiling, strain panel (AID 1159580);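 further: tested at 20 µM; growth read once vehicle control cultures reached saturation at 30 °C; 1 = growth at the plate median or of vehicle wells; lower values mean less growth of the strain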
Settings: S. cerevisiae deletion strains, growth OD

Measured: normalized growth

COc1ccc2c(c1OC)C(=O)O[C@@H]2[C@H]1c2cc3c(cc2CCN1C)OCO3
inactive: locus YAL013W, strain DEP1, active compounds read low 1.03 | locus YAL021C, strain ccr4, active compounds read low 1.01 | locus YAL026C, strain drs2, active compounds read low 0.993 | locus YAL030W, strain snc1, active compounds read low 0.991 | locus YBL061C, strain skt5, active compounds read low 0.992 | locus YBR009C, strain hhf1, active compounds read low 0.984 | locus YBR021W, strain FUR4, active compounds read low 1.04 | locus YBR023C, strain chs3, active compounds read low 0.987 | locus YBR171W, strain sec66, active compounds read low 1 | locus YBR229C, strain ROT2, active compounds read low 1.01 | locus YBR231C, strain swc5, active compounds read low 0.989 | locus YBR279W, strain paf1, active compounds read low 0.992 | locus YCL011C, strain gbp2, active compounds read low 0.996 | locus YCL016C, strain dcc1, active compounds read low 0.974 | locus YCL029C, strain bik1, active compounds read low 1.02 | locus YCL061C, strain MRC1, active compounds read low 0.995 | locus YCL069W, strain vba3, active compounds read low 1 | locus YCR088W, strain abp1, active compounds read low 0.997 | locus YDL005C, strain med2, active compounds read low 0.997 | locus YDL035C, strain GPR1, active compounds read low 1.03 | locus YDL040C, strain nat1, active compounds read low 0.991 | locus YDL074C, strain BRE1, active compounds read low 1.03 | locus YDL101C, strain DUN1, active compounds read low 1.01 | locus YDL134C, strain PPH21, active compounds read low 1.01 | locus YDL185W, strain tfp1, active compounds read low 1.03 | locus YDL192W, strain arf1, active compounds read low 1.02 | locus YDR001C, strain nth1, active compounds read low 1 | locus YDR069C, strain doa4, active compounds read low 0.981 | locus YDR101C, strain arx1, active compounds read low 1.01 | locus YDR137W, strain rgp1, active compounds read low 0.969 | locus YDR150W, strain NUM1, active compounds read low 1.02 | locus YDR159W, strain sac3, active compounds read low 0.991 | locus YDR162C, strain NBP2, active compounds read low 1.02 | locus YDR195W, strain ref2 0.985 | locus YDR297W, strain sur2, active compounds read low 0.985 | locus YDR318W, strain mcm21, active compounds read low 1.03 | locus YDR334W, strain swr1, active compounds read low 0.998 | locus YDR335W, strain msn5, active compounds read low 0.989 | locus YDR388W, active compounds read low 1.02 | locus YDR392W, strain spt3, active compounds read low 0.929 | locus YDR502C, strain sam2, active compounds read low 1.01 | locus YEL003W, strain gim4, active compounds read low 1.01 | locus YEL037C, strain rad23, active compounds read low 1 | locus YEL061C, strain CIN8 (second series), active compounds read low 1.01 | locus YEL061C, strain CIN8, active compounds read low 1.01 | locus YER015W, strain faa2, active compounds read low 0.974 | locus YER016W, strain bim1, active compounds read low 0.991 | locus YER110C, active compounds read low 1.03 | locus YER111C, strain swi4, active compounds read low 1.01 | locus YER155C, strain BEM2 (second series), active compounds read low 0.995 | locus YER155C, strain BEM2, active compounds read low 1.02 | locus YER167W, strain BCK2, active compounds read low 1.04 | locus YFR010W, strain ubp6, active compounds read low 1.01 | locus YGL078C, strain dbp3, active compounds read low 1.03 | locus YGL086W, strain mad1, active compounds read low 1.03 | locus YGL167C, strain pmr1, active compounds read low 0.984 | locus YGL173C, strain kem1, active compounds read low 0.993 | locus YGL227W, strain vid30, active compounds read low 0.994 | locus YGL240W, strain doc1, active compounds read low 0.958 | locus YGL248W, strain PDE1, active compounds read low 1.02 | locus YGL253W, strain hxk2, active compounds read low 0.999 | locus YGR078C, strain PAC10, active compounds read low 1.01 | locus YGR135W, strain pre9, active compounds read low 1.01 | locus YGR229C, strain SMI1, active compounds read low 1.03 | locus YGR252W, strain gcn5, active compounds read low 1.06 | locus YHR013C, strain ard1, active compounds read low 0.965 | locus YHR027C, strain rpn1, active compounds read low 1.01 | locus YHR030C, strain SLT2, active compounds read low 1.02 | locus YHR079C, strain IRE1 (second series), active compounds read low 1.02 | locus YHR079C, strain IRE1, active compounds read low 0.995 | locus YHR094C, strain hxt1, active compounds read low 1.02 | locus YHR129C, strain ARP1, active compounds read low 1.02 | locus YHR142W, strain chs7, active compounds read low 1.01 | locus YHR200W, strain rpn10, active compounds read low 1.01 | locus YIL066C, strain RNR3, active compounds read low 1.02 | locus YIL073C, strain SPO22, active compounds read low 1.11 | locus YIL125W, strain kgd1, active compounds read low 1.02 | locus YIR030C, strain dcg1, active compounds read low 1.01 | locus YJL092W, strain hpr5, active compounds read low 0.999 | locus YJL095W, strain BCK1 (second series), active compounds read low 0.996 | locus YJL095W, strain BCK1, active compounds read low 1.01 and 1 | locus YJL115W, strain asf1, active compounds read low 0.997 | locus YJL129C, strain trk1, active compounds read low 1.02 | locus YJL134W, strain LCB3, active compounds read low 1.01 | locus YJL154C, strain vps35, active compounds read low 0.999 | locus YJL164C, strain tpk1, active compounds read low 0.984 | locus YJL166W, strain qcr8, active compounds read low 0.975 | locus YJL168C, strain set2, active compounds read low 1.01 | locus YJL187C, strain SWE1 (second series), active compounds read low 1.02 | locus YJL187C, strain SWE1, active compounds read low 0.988 | locus YJR043C, strain POL32, active compounds read low 1.06 | locus YJR066W, strain TOR1, active compounds read low 0.975
